Laboratory results taken from PubChem BioAssay (Tox21).
Inconclusive results are not listed. Activity calls are given as the source filed them. Unless noted, the call rests on the fitted dose curve.

Legend:
[1] = Nuclear factor erythroid 2-related factor 2/antioxidant responsive element (Nrf2/ARE) small molecule agonists: qHTS cell viability counter screen in human keratinocytes (AID 1919968; active means well fitted curve in the direction sought with a large enough effect in the repeat runs; an effect the other way counts as inactive or inconclusive; further: nearly all actives have a fitted effect of over 55% in size)
Outline: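 Fluorescence read-out from CellTiter-Fluor after 1 h at 37 C. Wells held HaCaT-derived ARE-luciferase reporter cells (1,500/well) treated 23 h with DMSO-dissolved compounds. Run in the same wells as the luciferase agonist read.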

[2] = target: Gonadotropin-releasing hormone receptor (Homo sapiens) (UniProt P30968); experiment: Human gonadotropin-releasing hormone receptor (GnRHR) small molecule agonists, calcium flux assay in GnRHR-HEK293 cells (AID 1920063); further: nearly all actives have a fitted effect of over 35% in size
Chain of Gonadotropin-releasing hormone receptor (Homo sapiens) (P30968 whole entry, looked up): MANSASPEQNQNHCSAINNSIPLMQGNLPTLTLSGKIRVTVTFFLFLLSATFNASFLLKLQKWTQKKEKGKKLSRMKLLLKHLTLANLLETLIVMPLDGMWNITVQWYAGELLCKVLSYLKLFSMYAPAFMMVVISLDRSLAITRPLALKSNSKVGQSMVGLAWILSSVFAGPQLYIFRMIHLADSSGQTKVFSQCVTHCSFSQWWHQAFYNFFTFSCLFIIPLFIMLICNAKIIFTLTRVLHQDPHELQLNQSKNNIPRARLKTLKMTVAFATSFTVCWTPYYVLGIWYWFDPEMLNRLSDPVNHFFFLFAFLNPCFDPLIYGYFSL
Outline: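 Calcium-dye fluorescence, Ex/Em=480/540, recorded every 1 sec over 3 min after compound addition to GnRHR-HEK293 cells. Cells had been seeded 18 hours earlier and dye-loaded for 1 hour at 37 C. Fifteen concentrations, triplicates.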

[3] = target: KiSS-1 receptor (Homo sapiens) (UniProt Q969F8); experiment: Human kisspeptin (KISS1R) small molecule agonists, calcium flux assay in KISS1R-HEK293 cells (AID 1920064; active means well fitted curve in the direction sought with a large enough effect in the repeat runs; an effect the other way counts as inactive or inconclusive)
Chain of KiSS-1 receptor (Homo sapiens) (Q969F8 whole entry, looked up): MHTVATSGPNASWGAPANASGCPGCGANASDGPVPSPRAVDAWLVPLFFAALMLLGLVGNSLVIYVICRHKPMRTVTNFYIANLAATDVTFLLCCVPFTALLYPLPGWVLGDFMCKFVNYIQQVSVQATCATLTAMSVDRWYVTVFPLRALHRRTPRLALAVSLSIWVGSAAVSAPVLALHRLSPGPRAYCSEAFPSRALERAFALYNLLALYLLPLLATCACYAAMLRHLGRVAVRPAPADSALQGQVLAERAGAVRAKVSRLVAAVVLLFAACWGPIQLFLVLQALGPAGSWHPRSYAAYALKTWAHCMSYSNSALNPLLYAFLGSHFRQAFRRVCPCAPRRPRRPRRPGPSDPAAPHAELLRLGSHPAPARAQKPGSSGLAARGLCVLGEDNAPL
Outline: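 Calcium flux read-out: kinetic fluorescence at Ex/Em=480/540, 1 s intervals over 3 min, after pin-tool compound addition to dye-loaded KISS1R-HEK293 cells. Fifteen concentrations, triplicates.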

[4] = G protein-coupled receptor (GPCR) small molecule agonists, calcium flux assay: HEK293 wild type cell line counter screen (AID 1920065)
Outline: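 Agonist mode; 18 h seeding at 37 C, 1 h dye load at 37 C; compounds pinned from DMSO, ATP as positive control; kinetic fluorescence 480/540 nm, 3 min, 1 s reads; 15 concentrations, triplicate.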

[5] = p53 small molecule agonists, cell-based qHTS assay with human liver microsomes (AID 1963577);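 further: p53 response element beta-lactamase reporter cells with liver microsomes plus NADPH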
Outline: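 16 h, 37 C exposure of p53RE-bla cells to compounds with human liver microsomes and NADPH (0.5 mg/mL final each); detection via LiveBLAzer mixture, 2 h dark at room temperature.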

[6] = p53 small molecule agonists, cell-based qHTS assay with rat liver microsomes (AID 1963578)
Outline: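 With rat liver microsomes and NADPH present (0.5 mg/mL final each), p53RE-bla cells are treated with compound for 16 h at 37 C. LiveBLAzer detection mixture is then applied for 2 h at room temperature in the dark.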

[7] = p53 small molecule agonists, cell-based qHTS assay with human liver microsomes: qHTS cell viability counter screen (AID 1963579); further: nearly all actives have a fitted effect of over 45% in size
Outline: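 In this multiplexed counter screen, the reporter plates were subsequently treated with CellTiter-Glo so that cell viability, reflected by luminescence, could be recorded for p53RE-bla cells dosed 16 h with compounds under microsomal activation (HLM and NADPH).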

[8] = p53 small molecule agonists, cell-based qHTS assay with rat liver microsomes: qHTS cell viability counter screen (AID 1963580); further: nearly all actives have a fitted effect of over 45% in size
Outline: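 Cytotoxicity counter screen: intracellular ATP read by CellTiter-Glo luminescence in the p53 reporter wells. HCT-116 p53RE-bla cells were treated for 16 h at 37 C alongside rat liver microsomes and NADPH, each 0.5 mg/mL final.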

[9] = p53 small molecule agonists, cell-based qHTS assay: qHTS cell viability counter screen (AID 1963581); further: nearly all actives have a fitted effect of over 45% in size
Outline: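 Cytotoxicity read-out: ATP-based luminescence (CellTiter-Glo, 30 min RT) measured in the same wells as the p53 reporter assay, HCT-116 p53RE-bla cells, 16 h compound exposure at 37 C.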

[10] = target: 5-hydroxytryptamine receptor 2A (Homo sapiens) (UniProt P28223); experiment: 5-hydroxytryptamine receptor 2A (HTR2A) small molecule antagonists, cell-based qHTS assay (AID 1963586); further: nearly all actives have a fitted effect of over 45% in size
Chain of 5-hydroxytryptamine receptor 2A (Homo sapiens) (P28223 whole entry, looked up): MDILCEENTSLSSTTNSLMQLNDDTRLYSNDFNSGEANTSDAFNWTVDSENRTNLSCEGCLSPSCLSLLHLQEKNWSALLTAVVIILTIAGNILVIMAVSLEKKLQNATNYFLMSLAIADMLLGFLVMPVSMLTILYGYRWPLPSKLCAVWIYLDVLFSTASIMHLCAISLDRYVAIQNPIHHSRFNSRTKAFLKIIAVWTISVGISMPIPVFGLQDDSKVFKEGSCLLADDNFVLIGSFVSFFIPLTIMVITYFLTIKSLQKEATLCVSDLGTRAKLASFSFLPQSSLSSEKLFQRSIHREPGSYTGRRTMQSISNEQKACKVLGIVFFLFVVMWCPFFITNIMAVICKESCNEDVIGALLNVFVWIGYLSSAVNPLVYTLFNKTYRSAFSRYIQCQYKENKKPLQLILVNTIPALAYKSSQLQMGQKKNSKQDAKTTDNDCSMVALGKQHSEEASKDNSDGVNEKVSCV
Outline: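 CHO cells stably expressing human HTR2A were plated for 18 h at 37 C, then loaded with calcium dye for 1 h. Compounds were preincubated 5 min at room temperature before DOI (4 nM solution) was added. Kinetic fluorescence was read for 3 min.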

[11] = target: 5-hydroxytryptamine receptor 2A (Homo sapiens) (UniProt P28223); experiment: 5-hydroxytryptamine receptor 2A (HTR2A) small molecule agonists, cell-based qHTS assay (AID 1963587); further: nearly all actives have a fitted effect of over 30% in size
Outline: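 Kinetic calcium-flux fluorescence (2 min, 1 sec intervals) after compound addition in agonist mode. HTR2A-CHO cells were cultured 18 h, then dye-loaded 1 h at 37 C.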

[12] = target: Muscarinic acetylcholine receptor M1 (Homo sapiens) (UniProt P11229); experiment: Cholinergic receptor muscarinic 1 (CHRM1) small molecule antagonists, cell-based qHTS assay (AID 1963588); further: nearly all actives have a fitted effect of over 40% in size
Chain of Muscarinic acetylcholine receptor M1 (Homo sapiens) (P11229 whole entry, looked up): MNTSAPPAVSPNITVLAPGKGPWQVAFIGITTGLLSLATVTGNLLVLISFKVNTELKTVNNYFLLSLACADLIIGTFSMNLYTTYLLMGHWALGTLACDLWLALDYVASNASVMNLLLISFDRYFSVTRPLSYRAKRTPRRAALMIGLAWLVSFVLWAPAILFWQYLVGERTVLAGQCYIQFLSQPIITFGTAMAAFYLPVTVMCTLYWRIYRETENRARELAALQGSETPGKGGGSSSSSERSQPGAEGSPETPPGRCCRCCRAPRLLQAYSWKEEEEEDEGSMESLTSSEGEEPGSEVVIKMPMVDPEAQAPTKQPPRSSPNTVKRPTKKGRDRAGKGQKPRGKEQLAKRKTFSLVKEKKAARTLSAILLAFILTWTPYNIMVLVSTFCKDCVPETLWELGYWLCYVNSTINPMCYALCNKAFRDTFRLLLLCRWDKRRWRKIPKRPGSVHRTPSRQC
Outline: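 Compounds were tested at 15 concentrations in three independent runs. Dye-loaded CHRM1-CHO cells were exposed 5 min at room temperature before stimulation by acetylcholine added at 50nM. Intracellular calcium was read kinetically on FDSS for 3 min.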

[13] = target: Muscarinic acetylcholine receptor M1 (Homo sapiens) (UniProt P11229); experiment: Cholinergic receptor muscarinic 1 (CHRM1) small molecule agonists, cell-based qHTS assay (AID 1963589); further: nearly all actives have a fitted effect of over 35% in size
Outline: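 Calcium flux read-out: kinetic fluorescence at 1 sec intervals after pin-tool compound addition to dye-loaded CHRM1-CHO cells (human M1). Agonist mode; 15 concentrations tested in triplicate independent runs.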

[14] = cAMP Responsive Elements (CRE) small molecule agonists, cell-based qHTS assay (AID 1963590)
Outline: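 Beta-lactamase reporter readout: LiveBLAzer B/G FRET substrate, 2 h at room temperature, added after 3 h compound treatment of CRE-bla HEK 293T cells at 37 C/5% CO2.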

[15] = cAMP Responsive Elements (CRE) small molecule antagonists, cell-based qHTS assay (AID 1963591; active means well fitted inhibition curve with a large enough effect in the signal ratio in the repeat runs, not every such curve was filed as active; the % refers to the signal ratio)
Outline: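 HEK293T CRE-bla; 18 h preincubation; compound pin-transfer; NKH477 0.25 uM final, 3 h, 37 C; LiveBLAzer FRET substrate 2 h RT.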

[16] = target: Beta-2 adrenergic receptor (Homo sapiens) (UniProt P07550); experiment: Adrenergic beta2 receptor (ADRB2) small molecule antagonists, cell-based qHTS assay (AID 1963592); further: series mostly up to about 92 µM; nearly all actives have a fitted effect of over 50% in size
Chain of Beta-2 adrenergic receptor (Homo sapiens) (P07550 whole entry, looked up): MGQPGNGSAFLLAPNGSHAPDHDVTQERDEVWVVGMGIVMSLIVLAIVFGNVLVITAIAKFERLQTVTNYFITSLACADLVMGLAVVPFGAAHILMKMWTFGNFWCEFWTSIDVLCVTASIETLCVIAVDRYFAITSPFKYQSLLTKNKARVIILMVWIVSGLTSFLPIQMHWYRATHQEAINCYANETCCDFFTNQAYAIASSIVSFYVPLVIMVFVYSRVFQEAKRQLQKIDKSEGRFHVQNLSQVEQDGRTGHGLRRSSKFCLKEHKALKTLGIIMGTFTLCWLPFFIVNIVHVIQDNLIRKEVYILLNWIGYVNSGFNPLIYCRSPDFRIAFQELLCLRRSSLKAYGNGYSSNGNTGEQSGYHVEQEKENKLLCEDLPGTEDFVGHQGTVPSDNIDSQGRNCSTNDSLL
Outline: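 Assay format: CHO-ADRB2 cells, 18-20hr seeding at 37C/5% CO2, then compound plus 1nM isoproterenol agonist mix for 0.5hr RT. Homogeneous time-resolved fluorescence cAMP detection after 1hr, expressed as 665/615 nm ratio.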

[17] = target: D(2) dopamine receptor (Homo sapiens) (UniProt P14416); experiment: Dopamine D2 receptor (DRD2) small molecule agonists, cell-based qHTS assay (AID 1963594); further: nearly all actives have a fitted effect of over 35% in size; further: potency means the concentration at half of the fitted maximal effect
Chain of D(2) dopamine receptor (Homo sapiens) (P14416 whole entry, looked up): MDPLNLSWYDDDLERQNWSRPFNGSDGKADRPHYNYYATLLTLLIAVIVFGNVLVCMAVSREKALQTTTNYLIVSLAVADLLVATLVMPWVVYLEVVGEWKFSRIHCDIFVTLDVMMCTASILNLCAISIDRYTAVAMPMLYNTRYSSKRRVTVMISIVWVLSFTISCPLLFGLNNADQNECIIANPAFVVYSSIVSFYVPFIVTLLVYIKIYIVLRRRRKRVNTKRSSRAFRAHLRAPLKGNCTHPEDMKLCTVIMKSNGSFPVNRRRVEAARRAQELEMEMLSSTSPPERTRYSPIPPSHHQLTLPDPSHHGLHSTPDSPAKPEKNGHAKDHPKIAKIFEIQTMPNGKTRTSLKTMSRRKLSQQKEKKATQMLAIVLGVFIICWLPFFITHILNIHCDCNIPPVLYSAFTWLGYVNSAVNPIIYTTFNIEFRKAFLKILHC
Outline: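 cAMP accumulation in DRD2-HEK293 cells measured by HTRF after 1 h detection; compounds added 10 min before NKH477 (200nM […]) forskolin-analogue stimulation, 30 min at room temperature, with Ro20-1724 present at 0.1 mM final.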

[18] = target: D(2) dopamine receptor (Homo sapiens) (UniProt P14416); experiment: Dopamine D2 receptor (DRD2) small molecule antagonists, cell-based qHTS assay (AID 1963595; active means well fitted inhibition curve with a large enough effect in the signal ratio in the repeat runs, with a control signal flat; the % refers to the signal ratio)
Outline: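 Antagonism was scored as restored cAMP in HEK293-DRD2 cells. These cells were stimulated with 200 nM NKH477 and 12 nM quinpirole for 30 min at room temperature, in the presence of 0.1 mM Ro20-1724.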

[19] = target: Beta-2 adrenergic receptor (Homo sapiens) (UniProt P07550); experiment: Adrenergic beta2 receptor (ADRB2) small molecule agonists, cell-based qHTS assay (AID 1963593);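 further: CHO cells stably overexpressing human ADRB2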
Outline: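 CHO cells stably over-expressing ADRB2 were plated overnight at 37C, then dosed with compounds plus a stimulation mix containing 100uM IBMX and 25uM Ro-20-1724 for 0.5hr at room temperature. cAMP was measured by HTRF competition, 1hr.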

[20] = p53 small molecule agonists, cell-based qHTS assay (AID 1963582; active means well fitted activation curve with a large enough effect in the signal ratio in the repeat runs, not every such curve was filed as active; the % refers to the signal ratio)
Outline: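 Fluorescence intensity read-out of a beta-lactamase reporter under a p53 response element. Cells were exposed to DMSO-dissolved compounds for 16 h at 37 C, then developed with FRET substrate for 2 h at RT.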
On the % scale 0 is the no-effect control and ±100 the full control effect.

CCCCCSCCCCC
inactive: Potency [1] | Potency [2] | Potency [3] | Potency [4] | Potency [5] | Potency [6] | Potency [7] | Potency [8] | Potency [9] | Potency [10] | Potency [11] | Potency [12] | Potency [13] | Potency [14] | Potency [15] | Potency [16] | Potency [17] | Potency [18]

O=C1NC(=O)[C@@H]2CC=CC[C@H]12
inactive: Potency [1] | Potency [2] | Potency [3] | Potency [4] | Potency [5] | Potency [6] | Potency [7] | Potency [8] | Potency [9] | Potency [10] | Potency [11] | Potency [13] | Potency [16] | Potency [19] | Potency [17] | Potency [18]

CC(CN)CCCN (stereo unspecified)
inactive: Potency [1] | Potency [2] | Potency [3] | Potency [4] | Potency [5] | Potency [6] | Potency [7] | Potency [8] | Potency [20] | Potency [10] | Potency [11] | Potency [12] | Potency [13] | Potency [14] | Potency [15] | Potency [16] | Potency [17] | Potency [18]

Cc1cc(O)c(Cl)c(C)c1Cl
inactive: Potency [1] | Potency [2] | Potency [3] | Potency [4] | Potency [5] | Potency [6] | Potency [7] | Potency [8] | Potency [9] | Potency [11] | Potency [12] | Potency [13] | Potency [14] | Potency [19] | Potency [18]

c1ccc2sc(SSc3nc4ccccc4s3)nc2c1
inactive: activity change, negative = cytotoxicity [1] 22.3% [at 19 µM] | activity change [2] -1.6% [at 11.8 µM, hits give high values] | activation [3] 4.25% [at 15.8 µM] | activation [4] 0.255% [at 11.8 µM] | activation [5] 13.9% [at 13.5 µM] | activation [6] -0.548% [at 13.6 µM] | activity change, negative = cytotoxicity [7] -2.64% [at 13.5 µM] | activity change, negative = cytotoxicity [8] 0.0229% [at 13.5 µM] | activity change, negative = cytotoxicity [9] -1.21% [at 13.5 µM] | activation [20] 0.366% [at 13.5 µM] | activation [14] -0.0759% [at 19 µM] | activity change, negative = inhibition [15] 0.327% [at 18.9 µM] | activity change, negative = inhibition [16] 1.66% [at 19 µM] | activation [17] 10.5% [at 19 µM] | activity change, negative = inhibition [18] 5.58% [at 18.9 µM]

CC(=O)[C@H]1[C@H](C#N)C[C@H]2[C@@H]3CC=C4C[C@@H](O)CC[C@]4(C)[C@H]3CC[C@@]21C
inactive: Potency [1] | Potency [2] | Potency [3] | Potency [4] | Potency [5] | Potency [6] | Potency [7] | Potency [8] | Potency [9] | Potency [20] | Potency [14] | Potency [16] | Potency [17] | Potency [18]

NC1=NCC2c3ccccc3Cc3ccccc3N12 (stereo unspecified)
active: Potency [17] 4.92 µM
inactive: Potency [1] | Potency [2] | Potency [3] | Potency [4] | Potency [5] | Potency [6] | Potency [7] | Potency [8] | Potency [20] | Potency [11] | Potency [12] | Potency [13] | Potency [15] | Potency [16] | Potency [18]

CS(=O)(=O)Nc1ccc([N+](=O)[O-])cc1Oc1ccccc1
inactive: Potency [1] | Potency [2] | Potency [3] | Potency [4] | Potency [5] | Potency [6] | Potency [7] | Potency [8] | Potency [9] | Potency [20] | Potency [14] | Potency [16] | Potency [19] | Potency [17]
